# Target: Concanavalin-A (Canavalia ensiformis) (UniProt P02866)
# Assay: ConA small-molecule binders, primary screen, artefact control for SMM control protein annotation, biochemical, small-molecule microarray, Alexa647 label, 635 nm (AID 1127);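 further: z combines 667 nm emission intensity with signal-to-noise across three replicate slides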
# Conditions: ConA-A647 binding fluorescence, higher = more signal
# Sequence of Concanavalin-A (Canavalia ensiformis) (P02866 whole entry, looked up): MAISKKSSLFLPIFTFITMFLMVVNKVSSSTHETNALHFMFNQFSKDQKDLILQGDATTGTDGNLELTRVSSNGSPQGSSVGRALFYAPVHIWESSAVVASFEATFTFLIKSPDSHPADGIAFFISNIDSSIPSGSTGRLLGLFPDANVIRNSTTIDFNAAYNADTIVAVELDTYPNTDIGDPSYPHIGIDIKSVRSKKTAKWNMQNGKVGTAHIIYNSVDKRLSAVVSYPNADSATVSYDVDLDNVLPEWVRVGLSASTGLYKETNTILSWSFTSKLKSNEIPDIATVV
row,SMILES,composite z-score
1,O=c1cccc(C=Cc2ccccc2)o1,-0.514
2,CCCCC(CC)C(O)C1C=CC2C(=O)N(c3ccccc3)C(=O)C2N1Nc1ccccc1 (stereo not given),0.964
3,COc1ccc([Si](C)(C)[C@@H]2[C@@H](CC(=O)N(CCO)Cc3ccccc3)O[C@]3(C(=O)N(C)c4ccccc43)[C@H]2C)cc1,1.12
4,CC(C)C[C@@H]1NC(=O)[C@H]2C[C@@H](C(=O)NCCCCCNC(=O)CS)[C@@H](c3cccc(OCCO)c3)N2C1=O,1
5,O=C(OCCF)C1=CCC(c2cccc(Cl)c2)O1 (stereo not given),0.532
6,O=C(O)[C@@]1(Cc2ccccc2)N=C(c2ccc(OCCCO)cc2)O[C@H]1c1ccccc1,0.649
7,CO[C@H]1O[C@H](CO)[C@@H](OC(=O)Nc2ccc(Oc3ccccc3)cc2)[C@H](OC(=O)Nc2ccccc2)[C@H]1OC(=O)Nc1ccccc1,1.16
8,O=C(CS)NCCCCCCNC(=O)[C@H]1C[C@H]2C(=O)NCC(=O)N2[C@H]1c1ccc(O)cc1,0.336
9,COCCOC(=O)N1C(=O)[C@@]2(c3cc(C#CCCO)ccc31)[C@H](c1ccc(O)cc1)N1[C@H](c3ccccc3)[C@H](c3ccccc3)OC(=O)[C@H]1[C@@H]2C(N)=O,0.59
10,CC(C)(C)N1CC=CC23O[C@@H]4/C=C\CCCOC(=O)C4[C@H]2C(=O)N(CCO)[C@@H]3C1=O (stereo not given in full),-0.0702

# Test system: not listed separately
# Assay: anti-His antibody binders, primary screen, artefact control for SMM control protein annotation, biochemical, small-molecule microarray, 635 nm fluorescence (AID 1128);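 further: score merges feature fluorescence with signal-to-noise for each printed compound spot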
# Conditions: anti-His Alexa647 antibody binding, higher = more signal
row,SMILES,composite z-score
1,COc1cc(CO)ccc1OC(C)=O,0.529
2,COc1ccc(C#Cc2ccc3c(c2)[C@]2(C(=O)N3)[C@H](c3ccc(O)cc3)N3[C@H](c4ccccc4)[C@H](c4ccccc4)OC(=O)[C@H]3[C@@H]2C(=O)N2CCCCCCC2)cc1,0.477
3,CN1C=C(C(=O)OCCS(C)(=O)=O)C(C(=O)OCCS(C)(=O)=O)=CC(CCCO)=CC1C1CC1 (stereo not given),0.464
4,COCCOC(=O)N1C(=O)[C@@]2(c3cc(C#CCC(C(=O)OC)C(=O)OC)ccc31)[C@H](c1ccc(O)cc1)N1[C@H](c3ccccc3)[C@H](c3ccccc3)OC(=O)[C@H]1[C@@H]2C(N)=O,1.54
5,COc1ccc(NN2C(C(O)c3ccc(OC)c(OCc4ccccc4)c3)C=CC3C(=O)N(C4CCCCC4)C(=O)C32)cc1 (stereo not given),0.867
6,CC(C)N1CC=CC23O[C@@H]4C=CCOC(=O)[C@@H]4[C@H]2C(=O)N(CCO)[C@@H]3C1=O (stereo not given in full),0.386
7,O=C1c2ccccc2[C@@]2(Cc3ccccc3N(Cc3ccccc3)C2=O)[C@H](c2ccc(CO)cc2)N1C1CCCCC1,0.386
8,CO[C@H]1O[C@H](CO)[C@@H](OC(=O)Nc2ccc3c(c2)OCO3)[C@H](OC(=O)Nc2ccccc2)[C@H]1OC(=O)Nc1ccccc1,1.77
9,CC(C)C[C@@H]1NC(=O)[C@@H]2C[C@H](C(=O)NCCCCCC[N+](C)(C)C)[C@H](c3ccc(O)cc3)N2C1=O,1.59
10,N#Cc1ccc(NN2C(C(O)C3CCCCC3)C=CC3C(=O)N(c4ccccc4)C(=O)C32)cc1 (stereo not given),0.422
11,O=c1oc(-c2ccccc2)nc2cc(Br)ccc12,0.118
12,COC(=O)[C@@]1(Cc2ccc(OC)cc2)[C@H]2c3cc(C(=O)N(C)C)n(Cc4c(OC)[nH]cc(C)c4=O)c3C[C@H]2CN1C(=O)c1ccccc1,-0.13
13,CC(C)NC(=O)[C@@H]1c2ccccc2C(=O)N(Cc2ccccc2)[C@H]1c1ccc(CO)cc1,0.166
14,O=C1C=CC(=O)[C@@H]2CC(COc3ccccc3)=C3[C@@H](CCc4ccccc4)OB(O)C[C@@H]3[C@H]12,0.346
15,C=CCC(OC(C)=O)[C@@H]1[C@@H](N(Cc2cccc3ccccc23)C(=O)c2cccc3ccccc23)c2cc(OCCCO)ccc2N1C(=O)c1ccc2ccccc2n1 (stereo not given in full),0.833
16,O=C1[C@]2(CO)C=C(Br)[C@@H](C[C@@H]2c2ccccc2)[C@@]12CO2,0.123
17,COCC1=C2[C@@H](CCc3ccccc3)OB(O)C[C@@H]2[C@@H]2C(=O)N(Cc3ccccc3)C(=O)[C@@H]2C1,-0.0926
18,CCOC(=O)C1=CC[C@@H](c2ccccc2)N(S(=O)(=O)c2ccc(C)cc2)[C@H]1C(=O)OCC,0.558

row,SMILES,composite z-score
1,Cc1ccccc1C(O)C1C=CC2C(=O)N(C)C(=O)C2N1Nc1ccccc1 (stereo not given),1.23
2,C=CCC(OC(C)=O)[C@@H]1[C@@H](N(Cc2ccc(-c3ccccc3)cc2)C(=O)Cc2ccc(OC)cc2)c2cc(OCCCO)ccc2N1C(=O)c1ccc2ccccc2n1 (stereo not given in full),0.009
3,CCN(CC)c1ccc(N2CC=CC34O[C@@H]5C=CCCOC(=O)C5[C@H]3C(=O)N(CCCCCO)[C@@H]4C2=O)cc1 (stereo not given in full),0.0436
4,C[C@]1(C(=O)NCc2ccccc2)c2ccccc2C(=O)N(Cc2ccc(OC(F)(F)F)cc2)[C@H]1c1ccc(CO)cc1,1.71
5,CC(=O)Nc1cc(Br)ccc1C(=O)O,0.0952
6,COC(=O)C[C@H]1O[C@]2(C(=O)N(Cc3ccccc3)c3ccc(NC(C)=O)cc32)[C@@H](C)[C@@H]1[Si](C)(C)c1ccc(OC)cc1,0.242
7,COCCOC(=O)N1C(=O)[C@@]2(c3cc(C#CCC(C(=O)OC)C(=O)OC)ccc31)[C@H](C(=O)N1CCN(c3ncccn3)CC1)[C@H]1C(=O)O[C@H](c3ccccc3)[C@H](c3ccccc3)N1[C@@H]2c1ccc(OCCO)cc1,1.61
8,O=c1cccc(C=Cc2ccccc2)o1,-0.23
9,CCCCC(CC)C(O)C1C=CC2C(=O)N(c3ccccc3)C(=O)C2N1Nc1ccccc1 (stereo not given),0.804
10,COc1ccc([Si](C)(C)[C@@H]2[C@@H](CC(=O)N(CCO)Cc3ccccc3)O[C@]3(C(=O)N(C)c4ccccc43)[C@H]2C)cc1,1.93
11,CC(C)C[C@@H]1NC(=O)[C@H]2C[C@@H](C(=O)NCCCCCNC(=O)CS)[C@@H](c3cccc(OCCO)c3)N2C1=O,2.41
12,O=C(OCCF)C1=CCC(c2cccc(Cl)c2)O1 (stereo not given),0.1
13,O=C(O)[C@@]1(Cc2ccccc2)N=C(c2ccc(OCCCO)cc2)O[C@H]1c1ccccc1,1.31
14,CO[C@H]1O[C@H](CO)[C@@H](OC(=O)Nc2ccc(Oc3ccccc3)cc2)[C@H](OC(=O)Nc2ccccc2)[C@H]1OC(=O)Nc1ccccc1,1.88
15,O=C(CS)NCCCCCCNC(=O)[C@H]1C[C@H]2C(=O)NCC(=O)N2[C@H]1c1ccc(O)cc1,0.0346
16,COCCOC(=O)N1C(=O)[C@@]2(c3cc(C#CCCO)ccc31)[C@H](c1ccc(O)cc1)N1[C@H](c3ccccc3)[C@H](c3ccccc3)OC(=O)[C@H]1[C@@H]2C(N)=O,3.05
17,CC(C)(C)N1CC=CC23O[C@@H]4/C=C\CCCOC(=O)C4[C@H]2C(=O)N(CCO)[C@@H]3C1=O (stereo not given in full),0.543
